Measured values taken from PubChem BioAssay AID1645857 (Buhrlage Lab, Dana-Farber Cancer Institute and Novartis …, 2021).
In all, about 47,000 compounds went through this assay and about 1,400 (3%) were called active. No stated cut-off is given here; in the data, active means inhibition above about 30%; inactive means the rest. For the sample, actives were picked, then their nearest neighbours and some compounds at random.

biological target: Ubiquitin carboxyl-terminal hydrolase 28 (Homo sapiens) (UniProt Q96RU2); test: blocks human USP28 ubiquitin-rhodamine cleavage (AID 1645857); settings: purified USP28, Ub-rhodamine cleavage fluorescence, 30 min; at 25 µM; stronger effect = higher value
Sequence (Q96RU2 whole entry, looked up): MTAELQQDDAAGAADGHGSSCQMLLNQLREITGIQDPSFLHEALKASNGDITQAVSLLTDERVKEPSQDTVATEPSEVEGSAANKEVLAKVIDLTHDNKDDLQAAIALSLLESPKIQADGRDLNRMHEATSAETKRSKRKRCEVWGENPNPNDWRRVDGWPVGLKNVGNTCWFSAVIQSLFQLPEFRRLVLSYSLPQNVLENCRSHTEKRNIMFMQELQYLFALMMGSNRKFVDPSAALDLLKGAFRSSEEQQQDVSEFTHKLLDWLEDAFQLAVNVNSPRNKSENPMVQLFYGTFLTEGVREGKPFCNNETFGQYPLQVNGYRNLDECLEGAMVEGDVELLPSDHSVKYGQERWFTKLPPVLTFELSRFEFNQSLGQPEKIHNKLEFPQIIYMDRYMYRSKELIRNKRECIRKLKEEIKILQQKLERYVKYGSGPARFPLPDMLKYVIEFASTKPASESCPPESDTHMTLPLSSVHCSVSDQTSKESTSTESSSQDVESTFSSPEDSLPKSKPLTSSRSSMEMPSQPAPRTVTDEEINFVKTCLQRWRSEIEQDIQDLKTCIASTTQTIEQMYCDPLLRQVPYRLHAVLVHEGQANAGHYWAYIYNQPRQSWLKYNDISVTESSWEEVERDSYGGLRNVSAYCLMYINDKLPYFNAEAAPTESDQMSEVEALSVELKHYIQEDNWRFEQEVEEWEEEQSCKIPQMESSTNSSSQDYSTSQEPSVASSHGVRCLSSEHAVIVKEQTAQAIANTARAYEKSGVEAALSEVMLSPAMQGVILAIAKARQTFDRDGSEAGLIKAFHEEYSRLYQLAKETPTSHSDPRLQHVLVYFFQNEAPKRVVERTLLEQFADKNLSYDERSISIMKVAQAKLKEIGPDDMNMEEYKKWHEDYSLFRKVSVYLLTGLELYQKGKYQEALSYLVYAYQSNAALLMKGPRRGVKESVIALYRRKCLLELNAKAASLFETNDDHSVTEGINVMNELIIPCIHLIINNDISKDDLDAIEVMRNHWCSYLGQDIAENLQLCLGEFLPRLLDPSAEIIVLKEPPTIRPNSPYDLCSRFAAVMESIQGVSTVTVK

inhibition, inactive:
CN(Cc1cccnc1Oc1ccccc1)C(=O)c1cnccn1 -1.11%
CC(=O)c1ccc(NC(=O)CCCn2nc([N+](=O)[O-])cc2C)cc1 9.41%
c1cc(CNCc2ccc3c(c2)OCO3)ccn1 -2.19%
COc1ccccc1CCNC(=O)CCc1c(C)c2ccc(O)c(C)c2oc1=O 2.41%
CCCCn1c(=O)c(CCC(=O)OCC(=O)Nc2ccc(C)c(Cl)c2)nc2ccccc21 -33.9%
COc1cccc(C(=O)N2CCCC2c2nc(-c3ccccc3)no2)c1 (stereo unspecified) 1.43%
O[C@@H]1C[C@H]2CN(Cc3ccc(F)cc3)[C@H](Cc3ccccc3)CN2C1 2.96%
CCOc1ccccc1C1c2[nH]c3ccccc3c2C[C@H]2C(=O)N(CCCc3ccccc3)CC(=O)N12 (stereo partly specified) -32.1%
CCCN(CCC)CCNS(=O)(=O)c1ccc2c(c1)NC(=O)CCS2 -7.06%
COc1ccc(N(Cc2cc(=O)[nH]c3ccccc23)C(=O)c2ccc(Cl)cc2)cc1 9.24%
O=S(=O)(c1ccc(Cl)cc1)N1CCc2nc[nH]c2C1 -11.8%
CCN(CC)c1ccc(NC(=O)Nc2ccc(OCc3ccccc3)cc2)cc1 -7.22%
O=C(Cc1nnc2c(-c3nc(C4CC4)no3)cccn12)Nc1ccccc1 11%
CCC(Oc1ccccc1)C(=O)NCc1ccc2c(c1)OCO2 (stereo unspecified) 6.67%
Cn1nc(C2CCN(Cc3ccc4c(c3)CC(C)(C)O4)CC2)c2nccnc21 -6.5%
N#CC1=C(N)Oc2nc[nH]c(=O)c2C1c1cccc(F)c1 (stereo unspecified) -2.3%
COc1ccc(CC(=O)Nc2ccc3c(c2)CN(C(=O)c2ccco2)CC3)cc1 23.1%
CCc1cc(=O)oc2cc(C)cc(OCC(=O)N3CCC4(O)CCCCC4C3)c12 (stereo unspecified) -0.0724%
CCC(C)[C@H](NS(=O)(=O)c1ccc(C)cc1)C(=O)N1CCC(C(=O)N[C@H](Cc2c[nH]c3ccccc23)C(=O)O)CC1 (stereo partly specified) -2.54%
CCN1C(=O)CCc2cc(NC(=O)Cc3ccc(OC)c(Cl)c3)ccc21 2.71%

inhibition, active:
N#Cc1cccc(CSc2ncnc(N)n2)c1 39.9%
COc1ccc(CCNC(=O)c2ccc3ccccc3c2)cc1OC 54.7%
Clc1ccc(C2NC3=NCN(Cc4ccco4)CN3c3nc4ccccc4n32)cc1 (stereo unspecified) 32.7%
COc1ccc(NC(=O)C2=C(C)Nc3ncnn3C2c2cccc(OCc3ccc(F)cc3)c2)c(OC)c1 (stereo unspecified) 46.2%
Cc1ccc(N2CCCS2(=O)=O)cc1NC(=O)Cc1ccc(Cl)cc1 33.1%
Cc1ccccc1NC(=O)Cc1csc2nc(-c3ccc(F)cc3)cn12 37.7%
